Hits are enriched below; roughly 1.6% of the tested compounds scored in any of these assays.
KCNQ2 block: rat KCNQ2 potassium channel inhibitors, primary screen, cell-based, CHO-K1, FluxOR thallium flux, B-score. Potassium voltage-gated channel subfamily KQT member 2 (Rattus norvegicus), O88943. 310,000 compounds, 1.1% hits. B-score at 10 µM. 20 min; hits give low values;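 active = fluorescence ratio B-score at most minus 3 library SDs, with starting brightness B-score within 2 library SDs, cut at about -5.5 in these data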
Target sequence (O88943 whole entry, looked up): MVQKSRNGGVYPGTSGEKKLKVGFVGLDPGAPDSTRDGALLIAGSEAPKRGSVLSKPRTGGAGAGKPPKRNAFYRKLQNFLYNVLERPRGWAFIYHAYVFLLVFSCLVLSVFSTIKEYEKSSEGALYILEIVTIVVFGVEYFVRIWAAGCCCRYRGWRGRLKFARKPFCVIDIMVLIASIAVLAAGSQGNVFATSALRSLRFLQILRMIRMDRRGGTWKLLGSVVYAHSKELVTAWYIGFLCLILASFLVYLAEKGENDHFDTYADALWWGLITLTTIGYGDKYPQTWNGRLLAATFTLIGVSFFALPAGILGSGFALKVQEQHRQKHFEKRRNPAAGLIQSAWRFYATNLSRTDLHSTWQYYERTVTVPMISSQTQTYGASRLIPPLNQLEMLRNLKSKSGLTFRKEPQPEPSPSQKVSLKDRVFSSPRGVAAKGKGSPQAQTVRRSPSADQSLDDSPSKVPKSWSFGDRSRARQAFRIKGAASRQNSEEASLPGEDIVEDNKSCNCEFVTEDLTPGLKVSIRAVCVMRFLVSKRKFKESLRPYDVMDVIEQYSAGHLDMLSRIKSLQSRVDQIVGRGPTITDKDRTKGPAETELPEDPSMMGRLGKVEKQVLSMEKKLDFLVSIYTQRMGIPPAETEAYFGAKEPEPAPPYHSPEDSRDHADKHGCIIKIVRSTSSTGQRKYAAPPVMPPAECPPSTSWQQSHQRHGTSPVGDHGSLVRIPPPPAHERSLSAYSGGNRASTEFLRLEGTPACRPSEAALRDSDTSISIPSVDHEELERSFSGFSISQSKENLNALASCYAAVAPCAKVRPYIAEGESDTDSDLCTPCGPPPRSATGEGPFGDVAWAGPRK
KCNQ2 enhance: potentiators of rat KCNQ2 potassium channel. Potassium voltage-gated channel subfamily KQT member 2 (Rattus norvegicus), O88943. CHO-K1 KCNQ2, FluxOR thallium flux fluorescence; hits give high values. B-score at 10 µM. 310,000 compounds, 0.54% hits;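 active = fluorescence ratio B-score at least 3 SD of library B-scores, with initial fluorescence B-score within 3 of them, cut at about 5.3 in these data; same plate scores as AID 2156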;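 note: B-score of peak minus minimum over baseline fluorescence ratio after K+ and Tl+ stimulus; positive B-score means potentiation of KCNQ2 with more thallium influx and brighter signal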
KCNQ2 inh conf: rat KCNQ2 potassium channel inhibitors, confirmation, cell-based, thallium flux; activity change, negative = inhibition, % at 10 µM; AID 493025, 2011; shares compounds with KCNQ2 block; 1,000 compounds, 57% hits; KCNQ2-expressing cells, inhibition; hits give low values
KCNQ1 spec: human KCNQ1 channel inhibition, counter-screen for KCNQ2 inhibitor project, cell-based, FluxOR thallium flux. shares compounds with KCNQ2 block. KCNQ1-expressing cells, FluxOR thallium flux fluorescence; hits give low values. activity change, negative = inhibition, % at 10 µM. 1,000 compounds, 15% hits. AID 493026, 2011;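 active = activity change at least 3 SD of negative controls below their mean in both duplicate wells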;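 note: CHO cells stably transfected with KCNQ1 and depolarized by potassium stimulus; peak minus minimum fluorescence over baseline after thallium addition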
CHO Tl ctr: thallium flux change in parental CHO cells, counter-screen for KCNQ2 inhibitor project; shares compounds with KCNQ2 block; hits give low values; activity change, % at 10 µM; 1,000 compounds, 14% hits; AID 493029, 2011
KCNQ2 inh confirm: rat KCNQ2 channel inhibitors, confirmation, cell-based, automated patch clamp, single concentration; shares compounds with KCNQ2 block; KCNQ2-expressing cells, automated patch clamp current; calls only at 10 µM; 550 compounds, 49% hits; AID 588531, 2011
Hits are given with their value; - = inactive; . = no result given; + = active, no number. Unless noted, the rule behind the calls is not given here.

SMILES	KCNQ2 block	KCNQ2 enhance	KCNQ2 inh conf	KCNQ1 spec	CHO Tl ctr	others
CCc1ccc(-c2nc(CSCC(=O)N3CCN(c4ccccn4)CC3)c(C)o2)cc1	-10	-	-38%	-40%	-32%	KCNQ2 inh confirm=-
O=C(/C=C/c1ccc2c(c1)OCO2)NCCSCc1cccc(Cl)c1	-	.	.	.	.
COc1ccccc1CNC(=O)COC(=O)C1CCN(c2ccc(C(F)(F)F)cn2)CC1	-6.8	-	-	-	-
Cc1cc(-n2c(C)cc(C(=O)CSc3ccc4c(c3)OCCO4)c2C)no1	-6.9	-	-14%	-	-	KCNQ2 inh confirm=+
Cc1ccccc1CSCC(=O)Nc1c(C)n(C)n(-c2ccccc2)c1=O	-	-	.	.	.
Cc1c(NS(=O)(=O)c2ccc(NCCN3CCOCC3)c([N+](=O)[O-])c2)c(=O)n(-c2ccccc2)n1C	-	-	.	.	.
O=C(CSCc1ccccc1)N1CCN(S(=O)(=O)c2cccc(F)c2)CC1	-	-	.	.	.
Cc1oc(CC(C)C)cc1C(=O)Nc1cccc2ccccc12	-7.7	-	-	-	-
COc1ccc(C(C)=O)cc1CSc1nc2ccccc2c(=O)n1-c1ccccc1	-	.	.	.	.
COc1ccc(CCNCC(O)c2ccccc2)cc1 (stereo not drawn)	-	-	.	.	.
CN(Cc1cccc(F)c1)C(=O)c1ccccc1Sc1ccccc1C#N	-	.	.	.	.
Cn1cccc1/C=N/NC(=O)c1cc2ccccc2cc1O	-	.	.	.	.
COc1cccc(OCc2cc(C(=O)NCC3CCCCC3)no2)c1	-	.	.	.	.
CC(C)(C)N(Cc1ccccc1)C(=O)COC(=O)c1cccc([N+](=O)[O-])c1	-6.99	-	-	-	-
CC(=O)c1ccc(NC(=O)CSc2nnc3ccc(-c4ccccn4)nn23)cc1	-	-	.	.	.
CCOc1cc(C(=S)N2CCOCC2)cc(Br)c1OS(=O)(=O)c1ccccc1	-	.	.	.	.
CC(C)=CCc1cc([C@@H]2CC(=O)c3ccc(O)c(CC=C(C)C)c3O2)ccc1O	-9	-	-	-	-
Cc1cc(Cl)c(OCCCNCc2ccccc2)c(Br)c1	-	.	.	.	.
COc1ccc(C)cc1NC(=O)CNC(c1ccccc1)c1ccc(C)cc1 (stereo not drawn)	-	.	.	.	.
CC1CCN(C(=S)NC(=O)c2cccc([N+](=O)[O-])c2)CC1	-	-	.	.	.
CCOCCCn1c(SC(C(=O)Nc2cc(C)ccc2C)c2ccccc2)nnc1-c1ccc(Cl)cc1 (stereo not drawn)	-9.6	-	-24%	-	-	KCNQ2 inh confirm=+
CC1CCCN(C(=O)N2c3ccccc3Sc3ccccc32)C1 (stereo not drawn)	-6.9	-	-15%	-	-	KCNQ2 inh confirm=-
CCOc1cc(CNc2ccc(Br)cc2)cc(Br)c1OCC(=O)NC(C)(C)C	-6.83	-	-24.0%	-	-	KCNQ2 inh confirm=-
Cc1ccc(S(=O)(=O)Nc2ccc(N=Nc3ccc(O)cc3)cc2)cc1	-8.7	-	-	-	-
Cc1cc(F)ccc1S(=O)(=O)N1CCCOC1CNC(=O)C(=O)NC1CCCC1 (stereo not drawn)	-	.	.	.	.
SMILES	KCNQ2 block	KCNQ2 enhance	KCNQ2 inh conf	KCNQ1 spec	CHO Tl ctr	others
Cc1c(C)c(C)c(CN2CCCC2)c(C)c1C	-	.	.	.	.
NC(=O)c1ccccc1OCC(=O)N1CCc2ccccc2C1	-	-	.	.	.
COc1ccc(NC(=O)NNC(=O)COc2ccc3cc(Br)ccc3c2)c(OC)c1	-	.	.	.	.
CCC1Oc2ccc(C)cc2N(CC(=O)N2CCCC2)C1=O (stereo not drawn)	-	-	.	.	.
O=C(CCN1CCCCC1)c1ccccc1	-	.	.	.	.
Cc1cc(C)c(OCC(=O)Nc2ccccc2N2CCOCC2)c(C)c1	-9.45	-	-	-	-
COc1ccc(NC(=O)CN2C(=O)NC3(CC(C)CC(C)(C)C3)C2=O)cc1S(=O)(=O)N1CCCCC1 (stereo not drawn)	-8.9	-	-	-	-
CN(CC(=O)Nc1ccccc1Sc1ccccc1)C1CCCCC1	-6.67	-	-37.0%	-35.0%	-27.0%	KCNQ2 inh confirm=-
COc1ccc(-n2c(=O)c3c4c(sc3n(CC(=O)Nc3cc(C)[nH]n3)c2=O)CCCC4)c(OC)c1	-6.7	-	-	-	-
COCCNC(=O)C(c1ccc(F)cc1)N(C(=O)CCC(=O)Nc1ccccn1)c1cccc(C)c1 (stereo not drawn)	-	.	.	.	.
COCCNC(=S)NNC(=O)c1cc(C2CC2)nc2ccccc12	-	-	.	.	.
Cc1cccc(-c2cc(C(=O)N3CCCc4ccccc43)c3ccccc3n2)c1	-6.8	-	-40%	-42%	-34%	KCNQ2 inh confirm=-
CCC1=NN(C(=O)c2ccc(Cl)cc2)C(O)(c2ccc(C)cc2)C1 (stereo not drawn)	-	-	.	.	.
CC(C)CCN(CCC(C)C)C(CO)(CO)CO	-	.	.	.	.
CCOC(=O)C(C)Sc1nc(C2CC2)cc(C(F)(F)F)c1C#N (stereo not drawn)	-6.9	-	-	-	-
COc1ccc(N2C(C(C)=O)=NN(c3ccccc3)C2c2cccs2)cc1 (stereo not drawn)	-7.2	-	-32%	-37%	-25%	KCNQ2 inh confirm=-
CC1Cc2ccccc2N1C(=S)NC(=O)c1ccco1 (stereo not drawn)	-	-	.	.	.
COc1ccc(/C=C(\NC(=O)c2ccc(C)cc2)C(=O)N2CCCCC2)cc1	-	.	.	.	.
O=C(NC(Cc1c[nH]c2ccccc12)C(=O)O)c1cccs1 (stereo not drawn)	-	.	.	.	.
COc1ccccc1/C=N\NC(=O)c1ccc(COc2ccc(C)c(C)c2)o1	-	.	.	.	.
O=C(Nc1cccc(Cl)c1)Nc1csc([N+](=O)[O-])c1	-	-	.	.	.
Cc1cccc(NC(=O)c2ccccc2OCC(=O)c2ccccc2)c1	-8.23	-	-	-	-
Cn1c(CNc2ccc(Cl)cc2)nc2ccccc21	-	.	.	.	.
CCn1c(=O)c(C(=O)NCc2ccc(Cl)cc2)c(O)c2ccccc21	-7.56	-	-25.0%	-	-	KCNQ2 inh confirm=-
CC(=O)c1ccc(NC(=O)c2ccc3nc(-c4ccco4)c(-c4ccco4)nc3c2)cc1	-	.	.	.	.
SMILES	KCNQ2 block	KCNQ2 enhance	KCNQ2 inh conf	KCNQ1 spec	CHO Tl ctr	others
Cc1nc(N2CCC(C)CC2)c2c(C)c(C(=O)Nc3ccc(C)c(F)c3)sc2n1	-	.	.	.	.
Cc1ccc(NC(=O)C2C3/C=C\CCCCC32)cc1 (stereo not drawn)	-	-	.	.	.
CC(=O)c1ccc(S(=O)(=O)N2CCCc3ccccc32)cc1	-	.	.	.	.
O=C(Nc1nc2ccc(F)cc2s1)C1=COCCO1	-	.	.	.	.
COc1ccc(CN(C)C(=O)C(Cc2ccccc2)NC(=O)c2ccccc2)c(OC)c1 (stereo not drawn)	-6.69	-	-33.0%	-	-	KCNQ2 inh confirm=+
Cc1ccc(CN2CCN(/N=C/c3ccc(C)s3)CC2)c(C)c1	-7.9	-	-	-	-
Cc1nn(-c2ccccc2)c(Cl)c1/C=N/NC(=O)OC(C)(C)C	-	.	.	.	.
O=C(CCC(=O)N1CCOCC1)NCCc1ccc(Cl)cc1Cl	-	-	.	.	.
Cc1ccc(NC(=O)N2N=C(c3ccc(F)cc3)CC2c2ccc(F)cc2)cc1 (stereo not drawn)	-7.9	-	-	-	-
CCOC(=O)c1ccc(NC(=S)Nc2ccc3[nH]c(=O)[nH]c3c2)cc1	-	.	.	.	.
C=CCN1C(=O)c2ccccc2NC1c1ccc(Br)s1 (stereo not drawn)	-	-	.	.	.
O=C(NCCCn1ccnc1)c1ccc(Br)s1	-	.	.	.	.

Screening data (PubChem)
